Sampled rows, rich in hits. Any-hit rate of the full collection: about 8%.
TSHR antagonist: Antagonists of the Thyroid Stimulating Hormone Receptor: HTS campaign; Thyrotropin receptor (Homo sapiens), P16473; TSHR-expressing cells, TSH-stimulated cAMP HTRF, 2 h; stronger effect = lower value; activity change, negative = inhibition, % at 11.5 µM; 330,000 tested, 0.2% active; AID 504810, 2011;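 active = activity change below a set negative limit, meaning inhibition stronger than a set level, cut at about -70% in these data; inconclusive = activity change between two set negative limits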
Target sequence (P16473 whole entry, looked up): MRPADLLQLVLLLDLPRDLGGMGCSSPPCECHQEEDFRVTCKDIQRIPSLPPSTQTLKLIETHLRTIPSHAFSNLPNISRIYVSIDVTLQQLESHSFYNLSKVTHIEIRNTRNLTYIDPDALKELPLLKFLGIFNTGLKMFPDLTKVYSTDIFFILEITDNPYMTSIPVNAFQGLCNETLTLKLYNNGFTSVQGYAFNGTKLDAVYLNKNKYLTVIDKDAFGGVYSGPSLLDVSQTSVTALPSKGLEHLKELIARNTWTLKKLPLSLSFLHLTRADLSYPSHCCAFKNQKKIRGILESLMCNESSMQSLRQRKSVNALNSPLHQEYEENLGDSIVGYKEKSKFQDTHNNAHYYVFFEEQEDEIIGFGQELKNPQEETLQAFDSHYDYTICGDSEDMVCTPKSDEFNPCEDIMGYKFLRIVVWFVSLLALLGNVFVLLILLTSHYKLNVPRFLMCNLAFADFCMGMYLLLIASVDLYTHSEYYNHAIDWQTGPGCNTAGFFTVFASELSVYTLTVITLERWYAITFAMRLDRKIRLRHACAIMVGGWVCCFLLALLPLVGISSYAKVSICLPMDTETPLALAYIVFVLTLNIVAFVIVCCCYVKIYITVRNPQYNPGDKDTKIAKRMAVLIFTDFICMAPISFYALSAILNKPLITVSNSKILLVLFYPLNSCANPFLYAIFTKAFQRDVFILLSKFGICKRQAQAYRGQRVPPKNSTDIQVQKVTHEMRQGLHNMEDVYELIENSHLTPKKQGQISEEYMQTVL
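Freshly harvested TSHR cells receive pin-tooled compound, then EC80 TSH at 4nM final. After 2 hours at 37 deg C, antibody in lysis buffer and cAMP-d2 are added; 30 minutes at ambient temperature precede the HTRF read.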
Gal4-VP16 FLuc: VP16 counterscreen qHTS for inhibitors of ROR gamma transcriptional activity; Drosophila S2 Gal4-VP16 UAS-luciferase, luminescence, 20 h; Potency, µM (doses to about 53.6 µM), inactives show at the top dose activity, negative = inhibition, actives largely listed as inhibitors; 310,000 tested, 3.5% active;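 note: Gal4-VP16 expression switched on by copper sulfate through the metallothionein promoter; potency is the fitted concentration of half-maximal effect; nearly all actives have a fitted effect of over 50% in size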
FBPA coupling cs: qHTS Assay for Inhibitors of Fructose-1,6-bisphosphate Aldolase from Giardia Lamblia: Coupling assay counterscreen; 290,000 tested, 0.67% active; coupling enzyme system counterscreen, AmpLite Red fluorescence; activity change, negative = inhibition, % at 58.2 µM, hits read low; in the data active = activity change below about -30%
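First, compound is pin-transferred into glyceraldehyde-3-phosphate coupling-enzyme reagent at 57.5 uM final and held 10 min at RT. Next, substrate, coupling system and AmpLite Red are added. After 20 min RT, fluorescence (525/598 nm) is read.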
RORgamma inh: qHTS for inhibitors of ROR gamma transcriptional activity. AID 2551, 2010. 310,000 tested, 5.4% active. Potency, µM (highest dose often 53.6 µM), for inactives: at the highest dose activity change, negative = inhibition, actives largely listed as inhibitors. Drosophila S2 Gal4-RORgamma UAS-luciferase reporter, 20 h; note: potency is the fitted concentration of half-maximal effect; nearly all actives have a fitted effect of over 60% in size
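ROR gamma transcriptional activity was tracked as Gal4-UAS luciferase output in stably transfected Drosophila Schneider cells, with compound added 1 hr before 700 uM copper sulfate induction and a 20 hr ambient-temperature incubation.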
ELG1 DNA repair: qHTS screen for small molecules that inhibit ELG1-dependent DNA repair in human embryonic kidney (HEK293T) cells expressing luciferase-tagged ELG1; HEK293T ELG1-luciferase reporter, luminescence, 16 h; DNA damage induced by 5-fluorouridine; Potency, µM (highest dose often 46.1 µM), inactives show at the top dose activity change, negative = inhibition, usual class: inhibitors; 330,000 tested, 2.3% active; AID 504467, 2011; note: potency is the fitted concentration of half-maximal effect; nearly all actives have a fitted effect of over 55% in size
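In this reporter screen, reduction of luminescence relative to DMSO vehicle indicated activity. Compounds and 5-fluorouridine were added together to 2,000 cells per well, incubated for 16 hr at 37 °C, then developed with ONE-Glo.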
ELG1 FLuc counter: qHTS screen for small molecules that inhibit ELG1-dependent DNA repair: Hit Confirmation in Cell-Based Luciferin Assay; shares compounds with ELG1 DNA repair; cell-free firefly luciferase luminescence counter-screen, ViewLux; Potency, µM (titrated, usually from 46.1 µM), for the others: at the top dose activity change, negative = inhibition, most hits filed as inhibitors; 350 tested, 3% active; note: potency is the fitted concentration of half-maximal effect
ELG1 Luc conf: HTS assay for small molecules that inhibit ELG1-dependent DNA repair in human embryonic kidney (HEK293T) cells expressing luciferase-tagged ELG1: Hit Confirmation; shares compounds with ELG1 DNA repair; AID 624248, 2012; 670 tested, 68% active; Potency, µM (titrated, usually from 46.1 µM), for the others: top-dose activity change, negative = inhibition, hits mostly inhibitors; HEK293T ELG1-luciferase levels, luminescence; cells co-treated with 5-fluorouridine; note: potency is the fitted concentration of half-maximal effect; nearly all actives have a fitted effect of over 55% in size
ELG1-Luc MMS: confirmation of human ELG1 repair inhibitors, MMS stimulated; Potency, µM (titrated, usually from 46.1 µM), inactives show at the top dose activity change, negative = inhibition, usual class: inhibitors; HEK293T luciferase-tagged ELG1 level, MMS stimulated; shares compounds with ELG1 DNA repair; AID 624249; 670 tested, 53% active; note: potency is the fitted concentration of half-maximal effect; nearly all actives have a fitted effect of over 60% in size
ELG1 5FU viab: qHTS screen for small molecules that inhibit ELG1-dependent DNA repair: Hit Confirmation with 5FU Viability | 670 tested, under 10 active | AID 624250, 2012 | Potency, µM (titrated, usually from 46.1 µM), inactives show top-dose activity change, negative = viability loss, actives largely listed as cytotoxic | cell viability with 5-FU, ELG1-dependent repair | shares compounds with ELG1 DNA repair;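 note: ELG1-luc HEK293T cells cotreated with 5-fluorouridine at 10 µM final; potency is the fitted concentration of half-maximal effect; viability measured 16 h after compound addition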
ELG1 MMS cell: qHTS screen for small molecules that inhibit ELG1-dependent DNA repair: Hit Confirmation with MMS Viability. shares compounds with ELG1 DNA repair. Cell viability with MMS, ELG1-dependent DNA repair. Potency, µM (top dose mostly 46.1 µM), for inactives: top-dose activity change, negative = viability loss, usual class: cytotoxic. 670 tested, 33% active;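 note: ELG1-luc HEK293T cells co-treated with 10 µM MMS; potency is the fitted concentration of half-maximal effect; viability read 16 h after compound addition; nearly all actives have a fitted effect of over 60% in size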
ELG1 unstim viab: qHTS screen for small molecules that inhibit ELG1-dependent DNA repair: Hit Confirmation with Unstimulated Viability Assay. shares compounds with ELG1 DNA repair. cell viability counter-screen, unstimulated, luminescence. Potency, µM (titrated, usually from 45.9 µM), for inactives: top-dose activity change, negative = loss of viability, hits mostly cytotoxic. 900 tested, 8% active. AID 624252, 2012;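 note: potency is the fitted concentration of half-maximal effect; compound exposure lasted 16 hours before reading; nearly all actives have a fitted effect of over 55% in size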
FLuc biochem: qHTS screen for small molecules that inhibit ELG1-dependent DNA repair: Hit Confirmation in Biochemical Luciferin Assay | shares compounds with ELG1 DNA repair | purified firefly luciferase, luminescence counter-screen | Potency, µM (top dose mostly 57.5 µM), for inactives: at the top dose activity, negative = inhibition, actives largely listed as inhibitors | 350 tested, 10% active | AID 624253, 2012; note: potency is the fitted concentration of half-maximal effect
Starred values were filed as active, the others as inactive; u = inconclusive; x = no result given. Unless noted, calls come from the whole dose curve; as a rule, active = well fitted curve in the direction sought with a large enough effect; inconclusive = small, poorly fitted or top-dose-only effect, or another doubt; inactive = no such curve, though single readings can be large; an effect the other way counts as inactive or inconclusive. % is set by controls: 0 for no effect and ±100 for the full control effect.

SMILES | TSHR antagonist | Gal4-VP16 FLuc | FBPA coupling cs | RORgamma inh | ELG1 DNA repair | ELG1 unstim viab | others
COC(=O)c1[nH]c2ccc(C)cc2c1NC(=O)CN1CCN(c2ccccc2)CC1 | -8 | 11µM* | -3 | u | 18µM* | 25µM* | ELG1 FLuc counter=u;ELG1 Luc conf=13µM*;ELG1-Luc MMS=18µM*;ELG1 5FU viab=u;ELG1 MMS cell=u;FLuc biochem=1%
COC(=O)c1ccc(CNC(=O)Cn2cnc3c(OCc4ccccc4)ncnc32)cc1 | 2 | x | x | x | 2% | x
CN(C(=O)CN1C(=O)c2ccccc2S1(=O)=O)C1CCCCC1 | -1 | x | x | x | u | -2%
COc1ccc(C)cc1NC(=O)CN1CCCC1c1ccc2c(c1)OCCCO2 (stereo unspecified) | -3 | x | x | x | 4.1µM* | -10% | ELG1 Luc conf=3.1µM*;ELG1-Luc MMS=18µM*;ELG1 5FU viab=u;ELG1 MMS cell=u
COc1cc(C(O)CO)ccc1OS(=O)(=O)O (stereo unspecified) | -7 | x | x | x | 20% | x
CC(C)OC(=O)c1cc(C(=O)c2cc(F)ccc2O)coc1=N | 47 | 1% | 3 | -6% | -14% | x
COC(=O)[C@@]1(Cc2ccc(OC)cc2)[C@H]2c3cc(C(=O)N(C)C)n(Cc4ccc(C)o4)c3C[C@H]2CN1C(=O)c1ccccc1 | x | u | -1 | -1% | x | x
CCNC(=S)NNC(=O)c1cc(C)nc2ccccc12 | 3 | u | -2 | u | 13% | x
CCCn1nnc(NC(=O)c2ccc(Cl)cc2Cl)n1 | 0 | u | -6 | 21% | u | x
Cn1cccc1C(=O)OCC(=O)c1c[nH]c2ccccc12 | -2 | x | x | x | u | -13%
O=C1CCN(Cc2ccccc2)C=C1c1ccc2ccccc2c1 | -12 | x | x | x | u | -2%
COc1cc2c(cc1OC)-c1cc(N3CCc4ccccc43)nc(=O)n1CC2 | -6 | -8% | 1 | -1% | u | u | ELG1 Luc conf=2.8µM*;ELG1-Luc MMS=26%;ELG1 5FU viab=u;ELG1 MMS cell=u
O=C(CSc1nnc(Cc2ccccc2)o1)Nc1ccc(Br)cn1 | -6 | 2% | 0 | -10% | 18% | 10% | ELG1 FLuc counter=18%;FLuc biochem=5%
Cc1ccc(C(=O)NC2CCCc3ccccc32)cc1[N+](=O)[O-] (stereo unspecified) | -6 | -23% | -1 | 7% | u | x
CCOC(=O)N1CCN(C(=O)c2ccc3c(c2)N=C(C)c2cc(Cl)ccc2S3)CC1 | -3 | -8% | -5 | u | 3.7µM* | u | ELG1 Luc conf=8.9µM*;ELG1-Luc MMS=u;ELG1 5FU viab=u;ELG1 MMS cell=u
Cc1ccc(C)c(S(=O)(=O)N2CCN(CC(=O)NC(C)c3ccccc3)CC2)c1 (stereo unspecified) | 29 | x | x | x | -30% | x
Cc1ccc(CN(C(=O)COc2ccc(Br)cc2)C2CCS(=O)(=O)C2)o1 (stereo unspecified) | -7 | -5% | -3 | 14% | -9% | x
CCOC(=O)c1cc2c(s1)-c1c(C)cccc1OC2 | -8 | 0% | 1 | 16% | u | x
CCc1cccc(NC(=O)C2CCCN(c3ncnc4c3nc3n4CCCCC3)C2)c1 (stereo unspecified) | -20 | 0% | -2 | u | 18µM* | u | ELG1 FLuc counter=-8%;ELG1 Luc conf=14µM*;ELG1-Luc MMS=22µM*;ELG1 5FU viab=1%;ELG1 MMS cell=-6%;FLuc biochem=-6%
Cc1cc(C(=O)Nc2ccon2)c(C)o1 | -2 | -7% | -1 | -2% | 23% | x
CN(C)c1ccc(/C=C/c2ccc3ccccc3[n+]2[O-])cc1 | x | x | x | x | x | 13µM* | ELG1 FLuc counter=-63%;FLuc biochem=0.092µM*
COc1ccccc1N1CCN(S(=O)(=O)c2cn(C)nc2C)CC1 | 0 | -6% | x | -20% | 3% | x
Nc1nc(Sc2ccc([N+](=O)[O-])cc2[N+](=O)[O-])n[nH]1 | -2 | 6% | 2 | -25% | u | x
COc1ccc2c(c1OC)C(=O)N1c3ccccc3C(=O)N(c3ccccc3)C21 (stereo unspecified) | -24 | 0% | 2 | -25% | u | u | ELG1 FLuc counter=-11%;ELG1 Luc conf=2.2µM*;ELG1-Luc MMS=5µM*;ELG1 5FU viab=0%;ELG1 MMS cell=u;FLuc biochem=1%
O=C(CSc1nnc(-c2cccc(Cl)c2)o1)Nc1ccc2c(c1)OCCO2 | -1 | -8% | -1 | -8% | u | -1%
CCOC(=O)c1cc(-c2ccc([N+](=O)[O-])cc2)nc2c1c(=O)[nH]c(=O)n2Cc1ccccc1 | -1 | -22% | 2 | 4% | 26% | -19% | ELG1 FLuc counter=61%;FLuc biochem=-8%
O=C1OCC2OC(O)C(O)C(O)C2OC(=O)c2cc(O)c(O)c(O)c2-c2c(O)c(O)c3oc(=O)c4c(c(O)c(O)c5oc(=O)c2c3c54)-c2c1cc(O)c(O)c2O (stereo unspecified) | -13 | -2% | -15 | -20% | 11% | x
N#Cc1ccccc1NC(=S)NC(=O)c1cccs1 | 5 | 23% | 1 | -15% | u | x
COc1ccc(C2=Nn3c(nnc3-c3ccccc3OC)SC2)c(OC)c1 | x | u | 2 | u | x | x

High-throughput results as filed in PubChem BioAssay.
